# The campaign covered roughly 63,000 compounds. About 1,100 (1.7%) were called active. What follows is part of a selection rich in actives, with near analogues and random picks from the rest. Entries with a potency or affinity are not part of this list. Unmarked numbers belong to inactive results.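 Rule for the calls: active = compounds whose percent cytotoxicity in the single-dose primary screen, scaled between solvent and toxic-drug controls, exceeds 50; inactive = the rest.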
# Assay: cytotoxicity in KRAS-transformed pancreatic duct cells, primary screen, cell-based, fluorescence, HTS (AID 431);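 note: 0% = DMSO solvent wells and 100% = doxorubicin-treated wells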
# Conditions: HPDE-C7K KRASV12 cells, Alamar Blue viability, 48 h; at 10 µM; stronger effect = higher value
row,SMILES,cytotoxicity
1,N#CC1=C(N)Oc2cc(O)ccc2C1c1ccccc1 (stereo not given),1.7%
2,COc1cc(C(=O)O)ccc1OC(C)=O,-2.6%
3,CC(C)(C#N)Nn1cnnc1,-13.8%
4,Nc1nncn1C(=O)c1cccs1,9.5%
5,COc1cccc(C2=NOC(C(=O)NC(C)(C)C)C2)c1 (stereo not given),0.2%
6,COc1ccc(-c2cc(C(=O)NCC(C)C)no2)cc1,-0.6%
7,CCN(CC)c1ccc(NC(=O)c2ccccc2F)cc1,50.7% (active)
8,COc1ccc2c(C)nc(Nc3nc(C)cc(=O)[nH]3)nc2c1,87.3% (active)
9,Cc1ccc(-c2nn3c(C)nnc3s2)cc1NC(=O)c1ccc(Br)o1,-0.3%
10,O=S(=O)(Cc1ccccc1)N1CCn2c(nc3ccccc32)C1,9.3%
11,O=C(Nc1cnn(Cc2ccc(F)cc2)c1)c1cc2nc(-c3ccco3)cc(C(F)(F)F)n2n1,48.5%
12,CCOC(=O)C1=C(C)NC(SCC(=O)Nc2nc(C)cs2)=C(C#N)C1c1cccs1 (stereo not given),92.7% (active)
13,O=C(Nc1nnc(-c2cccs2)o1)c1cccc(C(F)(F)F)c1,77.3% (active)
14,COc1ccc(C(C(O)C(=O)c2c[nH]c3ccccc23)N2CCN(c3ccc(OC)cc3)CC2)cc1 (stereo not given),50.4% (active)
15,Cc1ccc(-c2nnc(N3CCN(S(C)(=O)=O)CC3)c3ccccc23)cc1,-3.8%
16,O=C(Nc1sc2c(c1C(=O)O)CCC2)c1cccs1,5.8%
17,O=C(NCC(=O)N(Cc1ccccc1)C(C(=O)NC1CCCC1)c1ccco1)c1ccco1 (stereo not given),-6.1%
18,CC(=O)c1ccc(NC(=O)C2CCCNC2=O)cc1 (stereo not given),-14.4%
19,CCOC(=O)C1=C(N)n2c(s/c(=C\c3cccnc3)c2=O)=C(C(=O)OC)C1c1cccnc1 (stereo not given),-15.5%
20,Cc1ccccc1S(=O)(=O)Cc1ccc(C(=O)N2CCN(c3ccc(F)cc3)CC2)o1,3.3%

row,SMILES,cytotoxicity
1,COc1cccc(C2=CC(c3ccc(OC)c(OC)c3OC)n3nnnc3N2)c1 (stereo not given),-4.5%
2,CC1=C(C(=O)OC(C)C)C(c2cccs2)N2C(=O)CCSC2=N1 (stereo not given),10.1%
3,CCOC(=O)c1sc2nc(N3CCCC3)c3c(c2c1N)CC(C)(C)OC3,-3%
4,O=C(Nc1ccc2c(c1)nc1n2CCN(C2CCCCC2)C1)c1ccco1,-30.2%
5,COc1cc(-c2nnc(-c3cccs3)o2)cc(OC)c1OC,-28.7%
6,C=CCn1c(SCc2ccccc2C#N)nnc1-c1cc(Br)ccc1O,13.1%
7,Cc1cc(C(=O)CSc2nnc(-c3ccccc3)n2C)c(C)n1C,16.6%
8,COC(=O)c1c(C)[nH]c(C(=O)C(C)Sc2nnc(-c3cc(OC)c(OC)c(OC)c3)o2)c1C (stereo not given),11.4%
9,COc1ccccc1C(c1nnnn1Cc1ccccc1)N1CCN(c2nc3ccccc3s2)CC1 (stereo not given),-13%
10,Cc1noc(C)c1CSc1nnc(-c2ccncc2)n1-c1cccc(Cl)c1C,-13.5%
11,CC(C)Cn1c(CN2CCN(c3ccccc3F)CC2)nc2c1c(=O)[nH]c(=O)n2C,-9.3%
12,Cc1ccc(CNC(=O)CCCn2c(=O)[nH]c3ccccc3c2=O)cc1,-8.5%
13,O=C(CSc1nnc(-c2ccccn2)n1Cc1ccccc1)NC1CCCC1,-15.2%
14,Cc1ccccc1S(=O)(=O)Cc1ccc(C(=O)N2CCN(c3ncccn3)CC2)o1,-21.5%
15,COc1ccc(C2CCCN2C(=O)Nc2ccc(F)cc2)cc1OC (stereo not given),-15.2%
16,O=C(COc1cc(=O)n2c(n1)SCCC2)c1ccccc1,-1.2%
17,C=CCc1ccccc1OCC(O)CN1CCN(c2ccc(OC)cc2)CC1 (stereo not given),9.3%
18,O=C1CC(C(=O)Nc2ccccc2C(=O)O)C(c2ccccc2)O1 (stereo not given),-6.7%
19,COc1cc(-c2ccccc2)nc(N)n1,7.6%
20,Cc1ccc2c(c1)cc(CN(CCc1ccccc1)C(=O)N1CCOCC1)c1nnnn12,-24.7%

row,SMILES,cytotoxicity
1,COc1ccc(N2CCN(C(=O)c3cc4c(-c5cccc(OC)c5)nn(C)c4s3)CC2)cc1,15.7%
2,Fc1ccccc1-c1nc(NCCCN2CCOCC2)c2ccccc2n1,11.7%
3,COCCn1cnc2c(c1=O)c1nc3ccccc3nc1n2/N=C/c1cccc(OC)c1OC,9.4%
4,COc1ccccc1NC(=O)N1CCN(c2ccccc2F)CC1,8%
5,Cc1cccc(N2CCN(C(=O)Cc3c(C(=O)O)[nH]c4ccc(Cl)cc34)CC2)c1C,57.9% (active)
6,Cc1ccc2oc(-c3cccc(NC(=O)C4CCCO4)c3)nc2c1 (stereo not given),3.3%
7,COc1cc(NS(=O)(=O)c2cc(C)ccc2OC)c(OC)cc1Cl,4%
8,Oc1ccc2ccccc2c1/C=N/n1cnnc1,18.6%
9,Nc1cc(N)cc(-c2nc3ccccc3o2)c1,15.3%
10,COc1ccc(OCC(=O)Nc2ccccc2C(=O)N2CCCC2)cc1,-0.2%
11,O=C(O)CCC(=O)Nc1nnc(C(F)(F)F)s1,-6.4%
12,COc1ccc(CCNC(=O)c2cnn3cccnc23)cc1OC,-0.5%
13,Cc1ccc(CCNC(=O)c2nnn(-c3cc(C)cc(C)c3)c2N)cc1,8.1%
14,COc1ccc(C(=O)OC(C)CN2CCOCC2)cc1OC (stereo not given),-10%
15,COC(=O)c1[nH]c2ccccc2c1NC(=O)CN1CCN(c2cccc(Cl)c2)CC1,7.8%
16,CCCCC(=O)Nc1nc(C)c(C(C)=O)s1,-0.2%
17,COc1ccc(C2=NOC(CN3C(=O)c4ccccc4S3(=O)=O)C2)cc1 (stereo not given),-0.1%
18,CSc1nc(SCC(=O)NCc2ccco2)c2c3c(sc2n1)COC(C)(C)C3,50.1% (active)
19,CCOC(=O)c1ccc(NC(=O)NC(C)C2CCCO2)cc1 (stereo not given),-0.2%
20,C=CCn1c(SCC(=O)NC(=O)NCc2ccco2)nc2sc(CC)cc2c1=O,63.4% (active)

# Source: PubChem BioAssay AID431 (Sanford-Burnham Center for Chemical Genomics, 2006)
